Assay results reported in paper PMC7862700, “An all-to-all approach to the identification of sequence-specific readers for epigenetic DNA modifications on cytosine”.

Key:
Assay in all cases: DAPPL (digital affinity profiling via proximity ligation, sequencing); 10 mM Tris-HCl pH 7.5, 50 mM NaCl, 1 mM DTT, 4% glycerol, room temperature, 30 min; GST-TFs on glutathione beads, 16-mer random dsDNA library, 0.1% formaldehyde crosslink after washing; high values mean tight binding
Conditions in all cases: protein: recombinant; tags: N-terminal GST; dsDNA, one strand shown
FEV = target: T1, FEV (Homo sapiens, UniProt Q99581 1-238)
T1 sequence: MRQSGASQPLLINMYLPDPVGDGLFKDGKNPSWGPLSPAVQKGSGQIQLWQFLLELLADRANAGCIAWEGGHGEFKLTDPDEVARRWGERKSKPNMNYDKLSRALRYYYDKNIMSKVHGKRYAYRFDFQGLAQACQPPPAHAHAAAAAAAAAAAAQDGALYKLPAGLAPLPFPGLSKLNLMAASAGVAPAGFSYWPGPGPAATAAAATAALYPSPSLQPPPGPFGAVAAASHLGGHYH
Outline: (§1)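 GST fusions of human transcription factors were expressed in yeast and captured with glutathione beads. Once given DNA barcodes and pooled alongside a tag-only sample, they were incubated for 30 min at room temperature with 200 nmole of a random double-stranded 16-mer DNA library in Tris/NaCl/DTT/glycerol buffer, then washed, crosslinked (0.1% formaldehyde), proximity-ligated, PCR-amplified and sequenced on an Illumina NextSeq500. The binding signal of each hexamer is its read frequency for a factor divided by its frequency for the tag-only sample.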

ETV5 = ETV5 (Homo sapiens, UniProt P41161 1-510)
Outline: as §1

SPIC = target: T2, SPIC (Homo sapiens, UniProt Q8N5J4 1-248)
T2 sequence: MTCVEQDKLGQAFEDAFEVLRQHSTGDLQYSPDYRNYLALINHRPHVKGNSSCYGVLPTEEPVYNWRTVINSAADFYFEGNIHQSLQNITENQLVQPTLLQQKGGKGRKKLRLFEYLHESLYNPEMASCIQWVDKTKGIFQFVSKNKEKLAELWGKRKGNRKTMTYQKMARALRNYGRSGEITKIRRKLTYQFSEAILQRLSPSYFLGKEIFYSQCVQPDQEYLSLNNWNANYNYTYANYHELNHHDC
Outline: as §1

ELF4 = ELF4 (Homo sapiens, UniProt Q99607 1-663)
Outline: as §1

ELK4 = target: T3, ELK4 (Homo sapiens, UniProt P28324-2 1-405)
T3 sequence: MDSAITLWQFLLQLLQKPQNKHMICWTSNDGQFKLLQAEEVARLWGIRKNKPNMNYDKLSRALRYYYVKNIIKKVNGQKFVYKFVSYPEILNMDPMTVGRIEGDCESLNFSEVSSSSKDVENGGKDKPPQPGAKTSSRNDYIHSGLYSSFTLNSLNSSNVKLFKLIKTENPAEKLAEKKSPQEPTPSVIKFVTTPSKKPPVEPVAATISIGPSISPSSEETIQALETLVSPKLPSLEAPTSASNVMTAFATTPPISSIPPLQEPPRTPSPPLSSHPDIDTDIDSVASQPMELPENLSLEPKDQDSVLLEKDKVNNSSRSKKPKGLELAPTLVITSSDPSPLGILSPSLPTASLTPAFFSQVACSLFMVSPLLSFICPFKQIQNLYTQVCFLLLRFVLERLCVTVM
Outline: as §1

ETV2 = target: T4, ETV2 (Homo sapiens, UniProt O00321 1-342)
T4 sequence: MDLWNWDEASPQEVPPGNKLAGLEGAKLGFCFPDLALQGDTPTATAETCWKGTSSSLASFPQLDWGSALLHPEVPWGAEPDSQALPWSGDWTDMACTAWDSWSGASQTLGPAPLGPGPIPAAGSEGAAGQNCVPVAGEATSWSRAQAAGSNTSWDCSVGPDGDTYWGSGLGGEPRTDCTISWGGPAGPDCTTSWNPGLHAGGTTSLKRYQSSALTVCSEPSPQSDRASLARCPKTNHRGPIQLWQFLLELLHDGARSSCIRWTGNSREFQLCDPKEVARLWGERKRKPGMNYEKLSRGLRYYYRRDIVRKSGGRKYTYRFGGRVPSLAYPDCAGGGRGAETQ
Outline: as §1

ELF3 = target: T5, ELF3 (Homo sapiens, UniProt P78545 1-371)
T5 sequence: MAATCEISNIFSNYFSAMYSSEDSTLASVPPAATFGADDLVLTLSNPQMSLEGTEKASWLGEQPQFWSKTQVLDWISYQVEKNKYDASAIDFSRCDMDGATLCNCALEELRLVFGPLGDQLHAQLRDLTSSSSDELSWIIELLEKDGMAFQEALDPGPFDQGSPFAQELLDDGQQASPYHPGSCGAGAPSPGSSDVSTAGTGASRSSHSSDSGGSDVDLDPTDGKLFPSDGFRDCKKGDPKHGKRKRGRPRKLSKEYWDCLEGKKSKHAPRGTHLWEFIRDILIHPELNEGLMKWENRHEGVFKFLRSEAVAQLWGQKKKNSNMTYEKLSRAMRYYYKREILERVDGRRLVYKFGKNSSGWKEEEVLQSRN
Outline: as §1

ETV1 = ETV1 (Homo sapiens, UniProt P50549 1-477)
Outline: as §1

ERF = target: T6, ERF (Homo sapiens, UniProt P50548 1-548)
T6 sequence: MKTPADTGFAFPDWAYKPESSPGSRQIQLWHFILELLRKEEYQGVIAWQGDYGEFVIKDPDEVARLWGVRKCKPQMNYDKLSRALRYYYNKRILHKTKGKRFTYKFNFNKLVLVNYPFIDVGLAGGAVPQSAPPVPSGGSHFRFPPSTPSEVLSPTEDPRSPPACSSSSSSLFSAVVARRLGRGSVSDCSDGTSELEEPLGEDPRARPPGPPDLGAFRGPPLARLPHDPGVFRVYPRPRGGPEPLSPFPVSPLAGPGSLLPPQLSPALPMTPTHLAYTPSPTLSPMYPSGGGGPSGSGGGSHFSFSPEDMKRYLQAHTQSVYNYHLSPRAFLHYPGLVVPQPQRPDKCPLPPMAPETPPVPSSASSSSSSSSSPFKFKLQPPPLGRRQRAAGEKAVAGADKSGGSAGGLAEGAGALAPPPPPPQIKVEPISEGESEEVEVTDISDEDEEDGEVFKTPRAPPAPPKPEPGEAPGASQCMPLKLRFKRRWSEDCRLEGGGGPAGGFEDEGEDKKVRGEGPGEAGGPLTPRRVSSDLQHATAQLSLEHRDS
Outline: as §1

ETV3L = target: T7, ETV3L (Homo sapiens, UniProt Q6ZN32 1-361)
T7 sequence: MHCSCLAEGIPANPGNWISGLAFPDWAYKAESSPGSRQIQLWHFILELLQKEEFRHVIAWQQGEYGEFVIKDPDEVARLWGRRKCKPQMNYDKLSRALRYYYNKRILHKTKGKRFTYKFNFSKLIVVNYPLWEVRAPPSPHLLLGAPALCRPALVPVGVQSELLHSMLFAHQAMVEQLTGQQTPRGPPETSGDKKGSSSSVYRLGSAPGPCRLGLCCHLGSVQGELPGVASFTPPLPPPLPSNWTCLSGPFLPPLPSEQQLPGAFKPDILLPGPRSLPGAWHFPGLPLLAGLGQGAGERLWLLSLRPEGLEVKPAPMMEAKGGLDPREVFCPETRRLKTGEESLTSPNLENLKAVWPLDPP
Outline: as §1

ETS2 = target: T8, ETS2 (Homo sapiens, UniProt P15036 1-469)
T8 sequence: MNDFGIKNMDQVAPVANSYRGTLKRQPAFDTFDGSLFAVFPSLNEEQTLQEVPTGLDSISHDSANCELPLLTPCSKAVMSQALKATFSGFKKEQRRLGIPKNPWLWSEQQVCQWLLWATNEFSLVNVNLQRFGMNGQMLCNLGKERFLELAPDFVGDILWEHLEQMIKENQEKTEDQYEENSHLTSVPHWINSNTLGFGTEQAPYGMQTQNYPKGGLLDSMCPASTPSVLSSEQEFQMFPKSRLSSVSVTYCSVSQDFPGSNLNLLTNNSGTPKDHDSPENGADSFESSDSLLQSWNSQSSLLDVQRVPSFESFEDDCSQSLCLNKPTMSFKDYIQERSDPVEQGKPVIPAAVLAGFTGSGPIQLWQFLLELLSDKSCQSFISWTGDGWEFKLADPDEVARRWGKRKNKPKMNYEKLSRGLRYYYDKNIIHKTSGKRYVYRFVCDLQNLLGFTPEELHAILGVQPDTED
Outline: as §1

SPDEF = target: T9, SPDEF (Homo sapiens, UniProt O95238 1-335)
T9 sequence: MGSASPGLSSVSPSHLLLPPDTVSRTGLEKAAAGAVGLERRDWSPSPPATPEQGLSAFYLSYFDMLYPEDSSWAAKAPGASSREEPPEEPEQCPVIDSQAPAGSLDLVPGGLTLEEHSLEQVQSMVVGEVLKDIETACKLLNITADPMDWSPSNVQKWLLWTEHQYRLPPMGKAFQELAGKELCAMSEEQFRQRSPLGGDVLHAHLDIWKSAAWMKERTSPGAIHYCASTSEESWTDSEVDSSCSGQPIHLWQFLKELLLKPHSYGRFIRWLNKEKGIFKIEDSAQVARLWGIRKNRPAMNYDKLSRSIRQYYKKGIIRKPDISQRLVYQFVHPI
Outline: as §1

ETV7 = target: T10, ETV7 (Homo sapiens, UniProt Q9Y603 1-341)
T10 sequence: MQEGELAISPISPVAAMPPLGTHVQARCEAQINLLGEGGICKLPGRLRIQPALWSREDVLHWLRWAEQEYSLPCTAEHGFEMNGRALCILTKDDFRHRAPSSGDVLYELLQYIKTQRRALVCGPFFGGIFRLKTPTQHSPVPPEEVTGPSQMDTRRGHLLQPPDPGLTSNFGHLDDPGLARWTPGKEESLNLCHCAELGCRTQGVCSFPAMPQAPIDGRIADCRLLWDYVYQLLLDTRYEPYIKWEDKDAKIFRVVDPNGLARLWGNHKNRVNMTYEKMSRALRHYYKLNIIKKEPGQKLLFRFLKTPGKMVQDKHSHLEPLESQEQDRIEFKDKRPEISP
Outline: as §1

ELF5 = target: T11, ELF5 (Homo sapiens, UniProt Q9UKW6-2 1-255)
T11 sequence: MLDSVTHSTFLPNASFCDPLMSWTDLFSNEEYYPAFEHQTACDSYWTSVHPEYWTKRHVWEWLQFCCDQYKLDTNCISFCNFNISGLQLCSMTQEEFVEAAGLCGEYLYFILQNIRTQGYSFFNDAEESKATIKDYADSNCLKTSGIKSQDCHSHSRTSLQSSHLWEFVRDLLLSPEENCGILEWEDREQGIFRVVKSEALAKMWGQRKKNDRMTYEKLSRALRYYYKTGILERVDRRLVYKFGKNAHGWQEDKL
Outline: as §1

ETV3 = target: T12, ETV3 (Homo sapiens, UniProt P41162-2 1-143)
T12 sequence: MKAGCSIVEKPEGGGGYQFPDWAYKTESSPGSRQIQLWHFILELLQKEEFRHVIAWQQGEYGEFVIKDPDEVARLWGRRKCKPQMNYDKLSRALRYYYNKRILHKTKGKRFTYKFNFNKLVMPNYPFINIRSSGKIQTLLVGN
Outline: as §1

ETV6 = ETV6 (Homo sapiens, UniProt P41212 1-452)
Outline: as §1

Chain of ELF4 (Q99607 whole entry): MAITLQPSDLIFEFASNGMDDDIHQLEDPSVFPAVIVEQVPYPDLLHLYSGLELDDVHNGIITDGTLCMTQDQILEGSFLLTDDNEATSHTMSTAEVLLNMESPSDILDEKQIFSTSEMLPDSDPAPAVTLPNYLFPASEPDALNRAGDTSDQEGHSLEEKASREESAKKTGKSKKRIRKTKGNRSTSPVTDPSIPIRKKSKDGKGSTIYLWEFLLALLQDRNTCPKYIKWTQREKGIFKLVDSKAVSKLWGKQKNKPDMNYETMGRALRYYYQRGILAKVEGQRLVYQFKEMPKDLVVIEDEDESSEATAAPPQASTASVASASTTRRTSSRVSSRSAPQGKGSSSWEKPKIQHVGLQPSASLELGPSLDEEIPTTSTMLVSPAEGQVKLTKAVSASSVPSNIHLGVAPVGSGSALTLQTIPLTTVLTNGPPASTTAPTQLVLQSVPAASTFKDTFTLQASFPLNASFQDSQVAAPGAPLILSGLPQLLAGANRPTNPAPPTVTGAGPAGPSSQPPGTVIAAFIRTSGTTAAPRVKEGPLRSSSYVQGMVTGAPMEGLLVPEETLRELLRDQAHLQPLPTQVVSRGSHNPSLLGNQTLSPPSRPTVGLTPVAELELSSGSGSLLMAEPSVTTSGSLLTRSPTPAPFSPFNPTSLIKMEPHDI
Chain of ETV1 (P50549 whole entry): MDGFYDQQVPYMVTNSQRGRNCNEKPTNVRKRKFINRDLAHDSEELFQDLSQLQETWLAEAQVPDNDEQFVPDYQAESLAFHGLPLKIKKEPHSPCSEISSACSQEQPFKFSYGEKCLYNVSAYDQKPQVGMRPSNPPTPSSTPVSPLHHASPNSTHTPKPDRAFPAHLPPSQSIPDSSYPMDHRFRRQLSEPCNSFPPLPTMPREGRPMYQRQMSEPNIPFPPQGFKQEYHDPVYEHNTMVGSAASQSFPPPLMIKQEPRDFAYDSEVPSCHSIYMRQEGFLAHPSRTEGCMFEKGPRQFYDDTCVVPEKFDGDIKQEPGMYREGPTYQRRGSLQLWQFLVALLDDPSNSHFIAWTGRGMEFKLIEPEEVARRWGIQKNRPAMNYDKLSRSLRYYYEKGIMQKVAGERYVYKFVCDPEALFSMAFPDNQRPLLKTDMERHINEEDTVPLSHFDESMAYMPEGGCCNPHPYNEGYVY
Chain of ETV5 (P41161 whole entry): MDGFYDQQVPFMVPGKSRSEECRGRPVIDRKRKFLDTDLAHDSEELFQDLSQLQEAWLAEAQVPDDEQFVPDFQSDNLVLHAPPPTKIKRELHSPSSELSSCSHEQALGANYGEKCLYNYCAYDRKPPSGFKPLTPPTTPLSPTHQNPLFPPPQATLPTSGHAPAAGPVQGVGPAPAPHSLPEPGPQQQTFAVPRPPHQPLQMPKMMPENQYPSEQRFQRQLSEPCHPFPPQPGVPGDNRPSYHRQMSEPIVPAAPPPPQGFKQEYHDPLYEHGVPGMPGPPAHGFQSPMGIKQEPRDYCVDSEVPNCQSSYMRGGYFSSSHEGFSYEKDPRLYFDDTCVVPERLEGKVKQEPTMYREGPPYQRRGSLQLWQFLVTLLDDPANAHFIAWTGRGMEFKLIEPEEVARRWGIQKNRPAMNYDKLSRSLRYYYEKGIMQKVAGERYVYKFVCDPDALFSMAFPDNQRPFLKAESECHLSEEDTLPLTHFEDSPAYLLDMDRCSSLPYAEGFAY
Chain of ETV6 (P41212 whole entry): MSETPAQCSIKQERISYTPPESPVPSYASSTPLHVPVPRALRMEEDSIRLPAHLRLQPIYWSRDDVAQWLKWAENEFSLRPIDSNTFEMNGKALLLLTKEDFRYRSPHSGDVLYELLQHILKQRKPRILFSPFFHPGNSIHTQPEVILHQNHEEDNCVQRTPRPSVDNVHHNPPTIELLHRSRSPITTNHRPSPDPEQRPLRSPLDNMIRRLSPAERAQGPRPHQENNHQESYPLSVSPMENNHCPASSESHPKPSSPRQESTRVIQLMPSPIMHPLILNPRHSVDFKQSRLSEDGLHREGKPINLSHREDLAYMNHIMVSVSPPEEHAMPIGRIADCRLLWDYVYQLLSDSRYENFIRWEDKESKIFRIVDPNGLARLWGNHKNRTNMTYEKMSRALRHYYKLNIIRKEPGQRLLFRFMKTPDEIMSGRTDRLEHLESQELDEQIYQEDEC

Row | Sequence | binding signal (FEV) | binding signal (ETV5) | binding signal (SPIC) | binding signal (ELF4) | binding signal (ELK4) | binding signal (ETV2) | binding signal (ELF3) | binding signal (ETV1) | binding signal (ERF) | binding signal (ETV3L) | binding signal (ETS2) | binding signal (SPDEF) | binding signal (ETV7) | binding signal (ELF5) | binding signal (ETV3) | binding signal (ETV6)
1 | ACCTCA | 1.17 fold enrichment (6-mer frequency, TF over GST control) | 1.16 fold enrichment (6-mer frequency, TF over GST control) | 1.33 fold enrichment (6-mer frequency, TF over GST control) | 1.2 fold enrichment (6-mer frequency, TF over GST control) | 1.26 fold enrichment (6-mer frequency, TF over GST control) | 1.2 fold enrichment (6-mer frequency, TF over GST control) | 1.24 fold enrichment (6-mer frequency, TF over GST control) | 1.32 fold enrichment (6-mer frequency, TF over GST control) | 1.23 fold enrichment (6-mer frequency, TF over GST control) | 1.29 fold enrichment (6-mer frequency, TF over GST control) | 1.21 fold enrichment (6-mer frequency, TF over GST control) | 1.09 fold enrichment (6-mer frequency, TF over GST control) | 1.04 fold enrichment (6-mer frequency, TF over GST control) | 1.11 fold enrichment (6-mer frequency, TF over GST control) | 1.18 fold enrichment (6-mer frequency, TF over GST control) | 1.17 fold enrichment (6-mer frequency, TF over GST control)
2 | ACAACC | 1.34 fold enrichment (6-mer frequency, TF over GST control) | 1.27 fold enrichment (6-mer frequency, TF over GST control) | 1.19 fold enrichment (6-mer frequency, TF over GST control) | 1.19 fold enrichment (6-mer frequency, TF over GST control) | 1.19 fold enrichment (6-mer frequency, TF over GST control) | 1.26 fold enrichment (6-mer frequency, TF over GST control) | 1.26 fold enrichment (6-mer frequency, TF over GST control) | 1.23 fold enrichment (6-mer frequency, TF over GST control) | 1.19 fold enrichment (6-mer frequency, TF over GST control) | 1.17 fold enrichment (6-mer frequency, TF over GST control) | 1.26 fold enrichment (6-mer frequency, TF over GST control) | 1.28 fold enrichment (6-mer frequency, TF over GST control) | 1.18 fold enrichment (6-mer frequency, TF over GST control) | 1.22 fold enrichment (6-mer frequency, TF over GST control) | 1.29 fold enrichment (6-mer frequency, TF over GST control) | 1.28 fold enrichment (6-mer frequency, TF over GST control)
